Measured values as given in PubChem BioAssay (NCATS).
Calls of active or inactive are those of the source. Calls follow the shape of the dose curve; as a rule, active = well fitted curve in the direction sought with a large enough effect; inconclusive = small, poorly fitted or top-dose-only effect, or another doubt; inactive = no such curve, though single readings can be large or run the other way.

Test: Validation qHTS assay for inhibitors of Activation Induced Cytidine Deaminase (AID): UDG Counterscreen signal (AID 1347427); as to activity, negative = inhibition: 0% is about no effect
Conditions: biochemical UDG counterscreen, fluorescence signal; series mostly up to 115 µM; activity, negative = inhibition: at the top concentration
In short: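 Counterscreen read of UDG activity (2 U/mL, 4/3x) in the FRET deamination format with AID (1 uM, 4/3x), DJC20/DJC23 substrates (250 nM, 4x), 4 h at room temperature. NaOH stop, fluorescence at 560 ex/665 em.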
Potency is read from the fitted curve at half-maximal effect.

SMILES | activity, negative = inhibition | Potency
N=c1c[n+](N2CCOCC2)[n-]o1 | -1.26% (inactive) | –
CC(C)(C)c1onc(OCP(=O)(O)O)c1CC(N)C(=O)O (centres undefined) | – | inactive
CSc1ccc2c(c1)C(N1CCN(C)CC1)Cc1ccccc1S2 (centres undefined) | -3.08% (inactive) | –
COCCOC(=O)C1=C(C)NC(C)=C(C(=O)OC/C=C/c2ccccc2)C1c1cccc([N+](=O)[O-])c1 (centres undefined) | 1.96% (inactive) | –
CC(C)NC[C@H](O)c1ccc(O)c(O)c1 | – | inactive
CN1CCN(C2Cc3ccccc3Sc3ccc(Cl)cc32)CC1 (centres undefined) | 3.63% (inactive) | –
CC(C)(C)[C@]1(O)CCN2C[C@H]3c4ccccc4CCc4cccc(c43)[C@@H]2C1 | – | inactive
Cc1cc(N)c2ccccc2[n+]1CCCCCCCCCC[n+]1c(C)cc(N)c2ccccc21 | – | 89.1 µM (active)
CSc1ccc2c(c1)N(CCC1CCCCN1C)c1ccccc1S2 (centres undefined) | -0.445% (inactive) | –
